The list is not random: actives were taken first. Their share in the collection is about 2.9%.
FH mod – Identification of activators of human fumarate hydratase by quantitative high-throughput screening; FH coupled MDH/diaphorase resazurin fluorescence, 15 min; Potency, µM (highest dose often 79.9 µM), for inactives: top-dose activity change, negative = inhibition, actives largely listed as inhibitors; hit rate 0.22% among 54,000; AID 1347055, 2019; note: potency is the fitted concentration of half-maximal effect; % is set by controls: 0 for no effect and ±100 for the full control effect; the screen sought activators but most active calls are inhibition curves; nearly all actives have a fitted effect of over 45% in size
Target sequence (P07954 whole entry, looked up): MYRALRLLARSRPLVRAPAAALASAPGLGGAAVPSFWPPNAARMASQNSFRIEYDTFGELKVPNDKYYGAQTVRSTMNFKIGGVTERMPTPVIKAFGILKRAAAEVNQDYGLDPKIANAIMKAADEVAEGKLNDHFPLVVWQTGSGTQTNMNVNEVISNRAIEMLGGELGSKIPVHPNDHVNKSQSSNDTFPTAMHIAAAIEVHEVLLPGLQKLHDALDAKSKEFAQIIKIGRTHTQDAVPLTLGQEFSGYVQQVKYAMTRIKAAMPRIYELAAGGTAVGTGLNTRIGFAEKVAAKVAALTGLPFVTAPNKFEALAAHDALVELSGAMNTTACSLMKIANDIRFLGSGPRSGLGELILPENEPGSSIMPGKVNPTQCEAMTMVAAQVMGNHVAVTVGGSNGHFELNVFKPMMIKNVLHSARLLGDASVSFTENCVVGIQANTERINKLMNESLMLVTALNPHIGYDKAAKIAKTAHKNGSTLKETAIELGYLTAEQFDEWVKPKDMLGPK
p53null 32C kill – kills p53 null cells at the permissive temperature | H1299-neo p53 null cells, ATP luminescence, 24 h, 32C | Potency, µM (series often up to 46.1 µM), for inactives: at the top dose activity change, negative = cytotoxicity, most hits filed as cytotoxic | hit rate 0.62% among 55,000 | AID 903;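 note: potency is the fitted concentration of half-maximal effect; 0% = DMSO only and -100% = full killing by 100 µM tamoxifen; nearly all actives have a fitted effect of over 55% in size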
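H1299-neo (p53 null) cells, 600/well, treated 24 h at 32C with compound up to 46 uM; ATPlite luminescence viability, normalized to DMSO and 100 uM tamoxifen; AC50 by Hill fit.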
DRV1 agonist – activates human resolvin D1 receptor GPR32. O75388. hit rate 2.5% among 48,000. AID 1346428. activation, % at 76.9 µM. CHO-K1 GPR32 beta-arrestin PathHunter luminescence, 90 min; zero percent set by DMSO-only wells;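 active = activation of at least 60% and not above a set upper limit, about 1 call in 100 departs from these limits; inconclusive = activation of 40% to 60%, or above that upper limit; inactive = activation under 40%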; note: 0% is about no effect
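CHO-K1 cells stably expressing ProLink-tagged GPR32 and Enzyme Activator-tagged beta-arrestin were seeded at 2,500 cells/well overnight, exposed to compounds for 90 min at 37 °C, then read by beta-Gal complementation chemiluminescence after 1 h detection reagent.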
p53null 39C tox – kills p53 null cells at the nonpermissive temperature; H1299 p53-null (neo) cells, 39C, ATPlite viability, 24 h; hit rate 0.97% among 55,000; Potency, µM (highest dose often 46.1 µM), without a hit: top-dose activity, negative = cell killing, hits mostly cytotoxic; AID 904;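 note: potency is the fitted concentration of half-maximal effect; 0% = DMSO only and -100% = full killing by 100 µM tamoxifen; nearly all actives have a fitted effect of over 50% in size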
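Temperature-shift cytotoxicity format: compound titrations on p53-null or A138V-expressing H1299 cells held 24 hr at 39C, cell ATP then measured, AC50 from Hill model.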
* hit, by the source's call; [ ] = dose if it differs, or a comment. Unless noted, calls come from the whole dose curve; as a rule, active = well fitted curve in the direction sought with a large enough effect; inconclusive = small, poorly fitted or top-dose-only effect, or another doubt; inactive = no such curve, though single readings can be large; an effect the other way counts as inactive or inconclusive.

How did CN(C)C/C=C/C(=O)Nc1ccc(C(=O)Nc2cccc(Nc3ncc(Cl)c(-c4c[nH]c5ccccc45)n3)c2)cc1 do in these assays?
FH mod: 6.2%

Results for COc1ccc(-n2c(=O)c3ccc(C(=O)NCc4ccc(C)cc4)cc3n(CC(=O)Nc3ccc(F)cc3)c2=O)cc1 ?
FH mod: 7.6%; p53null 32C kill: 6.7%; DRV1 agonist: 93.6*; p53null 39C tox: -27.6%

How did Cc1ccc(Nc2nc(C(N)=O)c(NC(=O)c3ccccc3Br)s2)cc1 do in these assays?
FH mod: -7.5%; p53null 32C kill: -12.2%; DRV1 agonist: 60.9*; p53null 39C tox: 10.9%

Results for O=C(Nc1nc2c(F)cccc2s1)c1ccc2c(c1)OCCO2 ?
FH mod: -18.0%; p53null 32C kill: 3.98µM*; DRV1 agonist: 38.8; p53null 39C tox: inconclusive

Results for O=S(=O)(Nc1nc2n(n1)C(c1ccc(F)cc1)C=C(c1ccccc1)N2)c1ccc(Cl)cc1 (stereo unspecified) ?
FH mod: -29.3%; p53null 32C kill: 10.7%; DRV1 agonist: inconclusive; p53null 39C tox: -3.1%

Results for O=C(O)c1n[nH]c2c1C[C@H]1C[C@@H]21 ?
FH mod: 0.6%

Results for CC(CC12CCCN1C(=O)C1CCCN1C2=O)OC(N)=O (stereo unspecified) ?
FH mod: 10.3%[53.3 µM]

How did C[C@@H]1O[C@@H](O[C@H]2[C@H](O)[C@@H](O)[C@H](O[C@H]3[C@H](O[C@H]4CC[C@@]5(C)C(=CC[C@@H]6C5CC[C@]5(C)[C@@H]7[C@H](C[C@@H]65)O[C@]5(CC[C@@](C)(CO[C@@H]6O[C@H](CO)[C@@H](O)[C@H](O)[C@H]6O)O5)[C@H]7C)C4)O[C@H](CO)[C@@H](O)[C@@H]3O)O[C@@H]2CO)[C@H](O)[C@H](O)[C@H]1O (stereo partly specified) do in these assays?
FH mod: 5.8%[20.6 µM]

Results for Cn1cc(-c2cnn3c(N)c(Br)c([C@@H]4CCCNC4)nc23)cn1 ?
FH mod: -0.3%

How did COc1ccc2cc(-c3nc4ccc(C(=O)O)cc4[nH]3)c(=O)oc2c1 do in these assays?
FH mod: -28.0%; p53null 32C kill: 1.58µM*; DRV1 agonist: 20.0; p53null 39C tox: -2.1%

What do the screens show for `CC(C)CC(=O)Nc1ccc(Cl)c(-c2nc3ccccc3[nH]2)c1`?
FH mod: -3.5%; p53null 32C kill: -1.1%; DRV1 agonist: 31.8; p53null 39C tox: -0.4%

What do the screens show for `Cc1cnc(NC(=O)CSc2ncn(-c3ccccc3)n2)s1`?
p53null 32C kill: -0.1%; p53null 39C tox: -4.8%

Results for CC(=O)Nc1ccc(NC(=O)CCc2c(C)nc3c(c(C)nn3-c3ccccc3)c2C)cc1 ?
FH mod: -8.9%; p53null 32C kill: -0.2%; DRV1 agonist: -2.6; p53null 39C tox: inconclusive

Results for Cc1ccccc1C(=O)Nc1sc2c(c1C(=O)O)CCC(C(C)(C)C)C2 (stereo unspecified) ?
FH mod: inconclusive; p53null 32C kill: -3.7%; DRV1 agonist: -0.5; p53null 39C tox: 4.2%

How did O=C(Nc1ccc(O)c(-c2nc3ccccc3o2)c1)c1ccco1 do in these assays?
FH mod: -2.8%; p53null 32C kill: -0.3%; DRV1 agonist: 84.1*; p53null 39C tox: -7.4%

Results for Cc1c(-c2cccc(NC(=O)Nc3ccccc3)c2)nc2ncccn12 ?
FH mod: -9.5%; p53null 32C kill: -6.5%; DRV1 agonist: 95.9*; p53null 39C tox: 14.5%

Results for COc1cccc(NC(=O)Cn2c(=O)oc3cc(S(=O)(=O)N4CCCCC4)ccc32)c1 ?
FH mod: -8.5%; p53null 32C kill: 1.6%; DRV1 agonist: 115.9*; p53null 39C tox: -11.0%

What do the screens show for `NC(=O)C1=CN(C2OC(COP(=O)(O)OP(=O)(O)OC[C@H]3O[C@@H](n4cnc5c(N)ncnc54)[C@H](OP(=O)(O)O)C3O)C(O)C2O)C=CC1` (stereo partly specified)?
FH mod: -6.2%[53.3 µM]

What do the screens show for `COc1ccc(-c2nc3ccccc3n2Cc2ccc(Cl)cc2)cc1`?
FH mod: -37.9%; p53null 32C kill: 55.9%; DRV1 agonist: -0.2; p53null 39C tox: 3.98µM*

How did Cc1cccc2sc(N(CCN(C)C)C(=O)c3ccc4c(c3)OCCO4)nc12 do in these assays?
FH mod: -0.6%; p53null 32C kill: -11.7%; DRV1 agonist: -20.1; p53null 39C tox: -1.6%

How did COc1cc(NC(=O)c2nc3ccccc3n(C)c2=O)cc(OC)c1OC do in these assays?
FH mod: -2.4%; p53null 32C kill: -12.5%; DRV1 agonist: 12.8; p53null 39C tox: inconclusive

Screening results (PubChem)
